Measurements from ChEMBL document CHEMBL1157539, “Thousands of chemical starting points for antimalarial lead identification” (Nature, 2010).

What follows are compounds tested on HepG2 (assay: GSK_TCMDC: Percent inhibition of human HepG2 cell line. Test compounds present at 10uM.).
Type: functional

**Q.** With `O=C(O)C(F)(F)F.c1ccc(CN2CCC(NCc3ccccc3-c3ccc(CNCc4ccc5c(c4)OCO5)cc3)CC2)cc1` as the compound, how does the Inhibition read?
**A.** The Inhibition was 26%.

**Q.** For `COc1ccc(CCCc2nc(N)nc(N)c2-c2ccc(Cl)cc2)cc1`, which Inhibition is on record?
**A.** The Inhibition was 65%.

**Q.** `Cc1ccc(Cc2c[nH]c(NCCSCc3ccc(CN(C)C)s3)nc2=O)cn1` was tested. Which Inhibition did it give?
**A.** The Inhibition was 3%.

**Q.** For `CCCCOc1cc2c(cc1OCC)C(C=Cc1ccc(Cl)cc1Cl)=NCC2.Cl`, which Inhibition is on record?
**A.** The Inhibition was 0%.

**Q.** With `Cl.NC(=O)c1cccc(Nc2nccc(Nc3ccc(Oc4cccc5ccccc45)cc3)n2)c1` as the compound, how does the Inhibition read?
**A.** The Inhibition was 0%.

**Q.** How did the Inhibition turn out when `O=C(Cc1cccc(Cl)c1)Nc1cccc(-c2c[nH]c3nc(Nc4cccc(O)c4)ncc23)c1.O=C(O)C(F)(F)F` was run?
**A.** Its Inhibition is 23%.

**Q.** Which Inhibition does the source give for `COc1ccc(-c2ccc(CNCc3ccccc3)cc2)cc1S(=O)(=O)NCCN1CCCC1.O=C(O)C(F)(F)F` here?
**A.** The Inhibition was 36%.

**Q.** For `CC(CN1CCN(C)CC1)C(=O)Nc1cccc(-c2ccc(-c3nc4ccccc4[nH]3)cc2)c1` (stereo not given), which Inhibition is on record?
**A.** Its Inhibition is 2%.

**Q.** How did the Inhibition turn out when `CC(=O)Nc1nc(C(=O)Nc2cccc(-c3ccc(-c4nc5cccc(C)c5[nH]4)cc3)c2)cs1` was run?
**A.** The Inhibition was 100%.

**Q.** With `CCCC(C)Nc1nc(C)cc(N[C@@H](Cc2ccccc2)C(=O)NCCOc2ccccc2)n1.O=C(O)C(F)(F)F` (stereo not given in full) as the compound, how does the Inhibition read?
**A.** Its Inhibition is 10%.

**Q.** How did the Inhibition turn out when `Cc1cc(Cl)c(S(=O)(=O)N(C)c2ccccc2)cc1OCC(=O)NC1CCCCC1` was run?
**A.** The Inhibition was 3%.

**Q.** Which Inhibition does the source give for `O=C(C1CC1c1ccccc1)N(Cc1ccc(-c2ccc(CNCCc3ccccc3)cc2)cc1)C1CCNCC1.O=C(O)C(F)(F)F` (stereo not given) here?
**A.** The Inhibition was 36%.

**Q.** How did the Inhibition turn out when `Brc1cc2c(cc1C=NNc1nc(=Nc3ccccc3)[nH]c(=Nc3ccccc3)[nH]1)OCO2` was run?
**A.** The Inhibition was 0%.

**Q.** How did the Inhibition turn out when `O=C(NC(CCCN1CCC2(CC1)OCc1ccccc12)c1ccc(Cl)c(Cl)c1)c1cc(C(F)(F)F)cc(C(F)(F)F)c1` (stereo not given) was run?
**A.** The Inhibition was 55%.

**Q.** Which Inhibition does the source give for `Nc1cc(/C=C/c2ccc([N+](=O)[O-])o2)nc2ccccc12` here?
**A.** The Inhibition was 100%.

**Q.** Which Inhibition does the source give for `CN(Cc1ccccc1)C1CCCN(c2cc(NC(=O)c3cccs3)ccn2)C1.O=C(O)C(F)(F)F` (stereo not given) here?
**A.** The Inhibition was 2%.

**Q.** Which Inhibition does the source give for `CCCc1cc(NCC)nc(Nc2ccc(C)cc2)n1` here?
**A.** Its Inhibition is 22%.

**Q.** Which Inhibition does the source give for `Clc1cc(Nc2ncnc3cc(C#C[C@H]4CCCN4)sc23)cc2nc(Cc3ccccc3)[nH]c12.O=C(O)C(F)(F)F` here?
**A.** The Inhibition was 29%.

**Q.** Which Inhibition does the source give for `CCOc1cc(C(=O)NCC2CCN(CC3CCCCC3)CC2)ccc1-c1nc2cc(Cl)ccc2[nH]1` here?
**A.** The Inhibition was 14%.

**Q.** For `Cc1cc(-c2ccc(CNCc3ccsc3)cc2)ccc1S(=O)(=O)NCCN1CCCC1.O=C(O)C(F)(F)F`, which Inhibition is on record?
**A.** Its Inhibition is 57%.

**Q.** For `O=C(NC1CCCCN(Cc2ccccc2O)C1)c1cccc(C(F)(F)F)c1.O=C(O)C(F)(F)F` (stereo not given), which Inhibition is on record?
**A.** Its Inhibition is 0%.

**Q.** Which Inhibition does the source give for `COc1nc(NCC(C)C)nc(Oc2ccc(=O)n(Cc3ccccc3)n2)n1` here?
**A.** Its Inhibition is 1%.

**Q.** For `Fc1ccc2c(NN=Cc3ccccc3F)ccnc2c1`, which Inhibition is on record?
**A.** Its Inhibition is 10%.

**Q.** `O=C(Nc1ccc(-c2cccc(-c3nc4ccccc4[nH]3)c2)cc1)Nc1ccsc1` was tested. Which Inhibition did it give?
**A.** Its Inhibition is 56%.

**Q.** With `O=C(/C=C/c1ccc(Cl)c(Cl)c1)NCCCCCN1CCCN(C(=O)Nc2ccc(F)c(F)c2)CC1` as the compound, how does the Inhibition read?
**A.** Its Inhibition is 26%.

**Q.** `O=C(Cc1cccc2ccccc12)N1CCc2cc3nccc(N4CCN5CCC[C@H]5C4)c3cc21` was tested. Which Inhibition did it give?
**A.** The Inhibition was 3%.

**Q.** Which Inhibition does the source give for `CCOc1ccc(-c2nonc2NC(=O)c2ccccc2F)cc1OCC` here?
**A.** The Inhibition was 0%.

**Q.** `Cn1ccnc1CNC(=O)c1ccc(-c2ccc(-c3nc4cc(C(F)(F)F)ccc4[nH]3)s2)cc1` was tested. Which Inhibition did it give?
**A.** Its Inhibition is 40%.

**Q.** `COc1ccc2cc(C(=O)NC3CCC(CCN4CCc5cc(C#N)ccc5C4)CC3)[nH]c2c1.Cl` (stereo not given) was tested. Which Inhibition did it give?
**A.** The Inhibition was 9%.

**Q.** How did the Inhibition turn out when `O=C(Nc1ccncc1)c1cn(-c2ccccc2)nc1-c1cccs1` was run?
**A.** Its Inhibition is 7%.

**Q.** `CCCCCCCc1[nH]c2ccccc2c(=O)c1C` was tested. Which Inhibition did it give?
**A.** The Inhibition was 48%.

**Q.** With `OC(CNc1ccnc(Nc2ccccc2)n1)c1ccc(C(F)(F)F)cc1` (stereo not given) as the compound, how does the Inhibition read?
**A.** The Inhibition was 3%.

**Q.** How did the Inhibition turn out when `COc1ccc(N2CCN(CCc3ccc(NC(=O)c4ccc([N+](=O)[O-])cc4)cc3)CC2)c(OC)c1` was run?
**A.** The Inhibition was 45%.

**Q.** Which Inhibition does the source give for `Cc1ccc(F)cc1S(=O)(=O)N1CCCCC(c2ccc(C(F)(F)F)cc2)=N1` here?
**A.** The Inhibition was 8%.

**Q.** With `CC(C)OC(=O)c1cccnc1SCC(=O)Nc1ccc(C(F)(F)F)cc1Cl` as the compound, how does the Inhibition read?
**A.** Its Inhibition is 3%.

**Q.** With `CCCCCCN1CCC(NCc2ccc(C(F)(F)F)cc2)CC1.O=C(O)C(F)(F)F` as the compound, how does the Inhibition read?
**A.** Its Inhibition is 11%.

**Q.** `CCOc1cc(CC)ccc1C1CCN(CCN2CCC(NC(=O)c3ccc(-c4ccc(C(C)=O)cc4)cc3)CC2)CC1` was tested. Which Inhibition did it give?
**A.** Its Inhibition is 25%.

**Q.** With `CC(C)C[C@H](Nc1ccc(C#N)c2ccccc12)C(=O)NC(C)(C)C12CC3CC(CC(C3)C1)C2.O=C(O)C(F)(F)F` as the compound, how does the Inhibition read?
**A.** Its Inhibition is 19%.

**Q.** For `Nc1nc(N)c2c(ccc3ccccc32)n1`, which Inhibition is on record?
**A.** Its Inhibition is 60%.

**Q.** Which Inhibition does the source give for `CC1(C)CCCN(Cc2c(O)ccc3c(O)c(-c4nc5ccccc5s4)c(=N)oc23)C1` here?
**A.** The Inhibition was 20%.
